Compounds without any hit were thinned out: in the full panel of roughly 83,000, 20% have a hit.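 Assay: single dose, 48 h. Readout: percent growth (0 = no net growth; negative = cell death). Active: <10.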 Active and inactive are the calls of the source.
system: MDA-MB-468 breast; assay: NCI-60 one-dose screen, 48 h (100 = growth as untreated, 0 = no growth, -100 = all killed); conditions: 10 µM unless noted

SMILES | growth
O=C1C=CC(=O)N1c1ccc2c(c1)Cc1cc(F)ccc1-2 | 92.6% (inactive)
COC(=O)/C(CCC=C(C)C)=C1\[C@@H](OC(C)=O)C[C@@]2(C)[C@H]1C[C@@H](O)[C@H]1[C@@]3(C)CC[C@H](NC(=O)c4cnccn4)[C@@H](C)[C@@H]3CC[C@@]12C | 106% (inactive)
O=C(/C=C/c1ccc(F)cc1)c1ccc(O)cc1 | 83% (inactive)
Cc1ccc2cnc(N)c(C#Cc3cncc(C(=O)Nc4ccc(CN5CCN(C)CC5)c(C(F)(F)F)c4)c3)c2c1 | -87.1% (active)
COc1ccc(/C=C/c2nc(Nc3ccc(S(=O)(=O)Nc4cc(C)on4)cc3)c3ccccc3n2)cc1 | 29.9% (inactive)
C=C[C@@H]1C[C@@H]2Cc3ccccc3N1O2 | 97.8% (inactive)
N/C(=N\O)c1cn(C2OC(CO)C(O)C2O)c2ncnc(N)c12 (stereo not given) | -23.4% (active)
COc1cc(C)c(Cl)cc1C1=NN(c2ccc(S(N)(=O)=O)cc2)C(/C=C/c2ccccc2)C1 (stereo not given) | 41.2% (inactive)
CC1=NN(c2ccc(Cl)cc2)CC1(C)N=O (stereo not given) | 7.84% (active)
O=C1C2C(C(=O)N1CC[Se][Se]CCN1C(=O)C3C(C1=O)[C@H]1C=C[C@@H]3C1)[C@H]1C=C[C@@H]2C1 (stereo not given in full) | -12.6% (active)
Oc1cccc(-c2nc(N3CCOCC3)c3c4c(sc3n2)CCCC4)c1 | 46.1% (inactive)
c1ccc2c(c1)oc1c3cccnc3ccc21 | -62% (active)
O=C(Oc1ccc(CCl)cc1)c1ccccc1 | -62.7% (active)
CC(=O)N1N=C(c2ccc3c(c2)OCO3)CC1c1c(C)nn(-c2ccccc2)c1N(C)Cc1ccccc1 (stereo not given) | 61.5% (inactive)
N#Cc1cn(Cc2ccc(Cl)cc2Cl)c(C(=O)c2ccc(Br)cc2)c1N | 75.5% (inactive)
Cc1c(CN(C)C)cc(C(C)C)cc1C(C)C | 100% (inactive)
N#Cc1c2c(nn(-c3ccccc3)c1=O)C(O)=C([N+](=O)[O-])C(c1ccccc1)C2 (stereo not given) | 64.1% (inactive)
O=C(O)CCCC(=O)O | 94.9% (inactive)
CCC(=O)Oc1ccc(OC)cc1 | 106% (inactive)
COc1cc2cc(Oc3ccc(NC(=O)Nc4cc(C(F)(F)F)cc(C(F)(F)F)c4)cc3)c(C)nc2cc1OCCN1CCCCC1 | -78.6% (active)

SMILES | growth
CCOC(=O)[C@H](CSSc1ncnc2cc[nH]c12)NC(=O)[C@@H](C)c1ccc2cc(OC)ccc2c1 | 5.8% (active)
C#Cc1nc(C(C)=O)cs1 | 90.5% (inactive)
O=C1/C(=C/c2cccc3cnccc23)Cc2cc(F)ccc21 | 65.2% (inactive)
Cc1cc(NCc2cc(Nc3ccnc4cc(Cl)ccc34)ccc2F)nc(N2CCN(c3ccccc3)CC2)n1 | 30.2% (inactive)
O=C(Nc1ccc(Cl)cc1)c1cc2ccccc2cc1OP(=O)(O)O | 71.3% (inactive)
COc1cc2c(C#N)n3c(c2cc1OC)C(=O)C(c1ccccc1)Oc1ccccc1-3 (stereo not given) | 74.5% (inactive)
c1ccc2c(c1)Oc1cccnc1-n1nccc1-2 | 94.7% (inactive)
Fc1ccc(Cn2cc(CSc3nc4ccccc4o3)nn2)cc1 | 109% (inactive)
CCCc1cc2cc(-n3nc(C)c4c3CC(C)(C)CC4=O)cc(NC3CCC(O)CC3)c2c(=O)[nH]1 (stereo not given) | -0.951% (active)
O=C1c2cccnc2C(=O)c2nc3cc(N4CCN(C5CC5)CC4)ccc3nc21 | -22% (active)
NC(=S)Nc1cccc(O)c1 | 101% (inactive)
CCOc1ccc(Br)cc1/C=C(\C#N)c1ccc([N+](=O)[O-])cc1 | 51.7% (inactive)
N=c1sc(Cc2ccc(Cl)cc2)cn1CC(=O)c1ccc(F)cc1 | 84.7% (inactive)
O=C(NNc1nc(Cl)nc(N2CCN(C(c3ccccc3)c3ccccc3)CC2)n1)c1ccccc1 | -47.2% (active)
Cn1c(=O)c2[nH]c(SCC(=O)Nc3ccc(C(=O)/C=C/c4ccccc4Cl)cc3)nc2n(C)c1=O | 76.4% (inactive)
CC(=O)Nc1ccc(S(=O)(=O)Cl)cc1 | 95% (inactive)
C[C@@H]1C(=O)N(C[C@@H](Cc2ccccc2)NC(=O)OCc2ccccc2)[C@]1(Cc1ccccc1)C(=O)OCc1ccccc1 | 26.1% (inactive)
O=[N+]([O-])c1cccc(/C=N/NC(=S)NC23CC4CC(CC(C4)C2)C3)c1 | 82.1% (inactive)
Cc1ccc(-c2csc(N/N=C/c3cccs3)n2)cc1 | 65.1% (inactive)
O=C(Nc1ccc(OS(=O)(=O)c2ccccc2)cc1)C1CCCCC1 | 103% (inactive)
